# Test results published in PubChem BioAssay AID504834 (National Center for Advancing Translational Sciences (NCATS), 2011).
# About 22,000 (6.9%) of roughly 320,000 compounds were called active. About 27% were inconclusive and are not listed. Calls come from the whole dose curve; as a rule, active = well fitted inhibition curve with a large enough effect; inconclusive = small, poorly fitted or top-dose-only effect, or another doubt; inactive = no such curve, though single readings can be large or run the other way. The list comes from a sample in which actives are over-represented; it also holds similar structures and randomly drawn compounds.
# Assay: Primary qHTS for delayed death inhibitors of the malarial parasite plastid, 96 hour incubation
# Details: P. falciparum luciferase reporter growth; series mostly up to 28.7 µM; activity change, negative = inhibition: at the top concentration
# In short: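 P. falciparum expressing integrated firefly luciferase, in erythrocytes at 2% hematocrit, 0.05% parasitemia, incubated with compounds 96 h at 37 C, 5% CO2. Growth inhibition read as loss of luminescence; two-generation exposure targets delayed-death apicoplast inhibitors.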
# % is set by controls: 0 for no effect and ±100 for the full control effect; potency is the fitted concentration of half-maximal effect.
SMILES,"activity change, negative = inhibition",Potency
COc1ccc(Cl)cc1NC(=O)CN(C)C(=O)c1ccc2n[nH]nc2c1,16.7% (inactive),–
CCC(C)N(C)C1CCN(C(=S)Nc2ccc(OC)cc2)CC1 (stereo not given),-7.01% (inactive),–
CCCN1CCn2c3c(c4cc(Br)ccc42)CCCC31 (stereo not given),–,1.85 µM (active)
O=S(=O)(Oc1ccccc1C(=S)N1CCOCC1)c1ccc(Cl)cc1,-6.25% (inactive),–
CC(NC(=O)c1cc2cc(Cl)ccc2oc1=N)c1ccccc1 (stereo not given),-10.9% (inactive),–
COc1ccc(C(=O)NCC(=O)N/N=C/c2cccnc2)cc1,13.3% (inactive),–
CC(=O)N(CC1CCCO1)C1(C(=O)NC2CCCC2)CCCCC1 (stereo not given),–,10.4 µM (active)
COC(=O)c1cccc(N(C(=O)CNC(=O)c2cccs2)C(C(=O)NCC2CCCO2)c2ccc(OC)c(OC)c2)c1 (stereo not given),25.5% (inactive),–
O=c1cc(CO)oc(CN2CCC(Cc3ccccc3)CC2)c1O,-8.24% (inactive),–
CCCc1ccc(C(=O)COC(=O)CN2C(=O)NC3(CCCCC3C)C2=O)cc1 (stereo not given),-10.4% (inactive),–
CC1(c2ccc(Cl)cc2)NC(=O)N(CC(=O)c2ccc3c(c2)OCO3)C1=O (stereo not given),43.1% (inactive),–
Cn1c(N2CCOCC2)c(C=O)c2ccccc21,4.33% (inactive),–
Cc1ccc(C(=O)N/C(=C/c2ccc(-c3cccc([N+](=O)[O-])c3)o2)C(=O)NCCCN(C)C)cc1,28.7% (inactive),–
Cc1ccc(NS(=O)(=O)c2ccc3c(c2)n(C)c(=O)c(=O)n3C)c(C)c1,23% (inactive),–
CC(=O)Nc1ccc(NC(=O)[C@@H](NC(=O)c2cccc(C)c2)C(C)C)cc1,14.8% (inactive),–
CCOC(=O)CCP(=O)(O)C(O)(c1ccccc1)c1ccccc1,6.27% (inactive),–
CCOC(=O)C1=C(C)NC(=O)N(C(C)=O)C1c1ccc(Cl)cc1 (stereo not given),–,4.15 µM (active)
Cc1cccc(NC(=O)N2CCCCCC2)c1C,95.6% (inactive),–
N/C(=N\S(=O)(=O)c1ccc(Cl)cc1)N1CCOCC1,-3.64% (inactive),–
Cn1c(=NC(=O)CSCC(=O)N2CCCCC2)sc2ccccc21,34.9% (inactive),–
Cn1c(=NC(=O)CSCC(=O)N2CCOCC2)sc2ccccc21,8.65% (inactive),–
COc1ccc(C2=NOC(C(=O)NCc3ccco3)C2)cc1OC (stereo not given),-4.01% (inactive),–

SMILES,"activity change, negative = inhibition",Potency
COc1ccc(NC(=O)CN(C)C(=O)CC2CCCCC2)cc1,2.68% (inactive),–
CCc1cccc(NC(=O)CCC(=O)O)c1,33.6% (inactive),–
COc1ccc(CCNc2cc(C)nc3c(-c4ccc(Cl)cc4)c(C)nn23)cc1OC,–,10.4 µM (active)
O=C(COc1ccccc1)Nc1cc2c3c(c1)CC(=O)N3CCC2,31% (inactive),–
COc1ccc(C(=O)Oc2ccc(-c3nnco3)cc2)cc1S(=O)(=O)N1CCOCC1,22.5% (inactive),–
CCOc1ncccc1C(=O)NCCc1ccc(OC)cc1,-2.75% (inactive),–
CC(C)N1C(=O)C2C(C(=O)NC3CCCCC3)C3C=CC2(O3)C1C(=O)NC1CCCC1 (stereo not given),-1.06% [at 5.75 µM] (inactive),–
Cc1[nH]c2ccccc2c1C(=O)C(C)Sc1nnc(C2CC2)o1 (stereo not given),–,4.15 µM (active)
COc1cc(C(=O)OCC(=O)NC(C)CCc2ccccc2)cc(OC)c1OC (stereo not given),-12.3% (inactive),–
COc1ccccc1N1CCN(CC(=O)Nc2ccnn2C2CCCC2)CC1,-16.9% (inactive),–
Cc1nc2ccc(S(=O)(=O)N(C)CC(=O)NC(C)c3ccccc3)cc2s1 (stereo not given),25.8% (inactive),–
C/C(=N\NC(=O)Cc1ccc(Br)cc1)c1cccnc1,-24.8% (inactive),–
Cc1ccc(C)c(NC(=O)C(OC(=O)c2ccc(C)s2)c2ccccc2)c1 (stereo not given),–,2.94 µM (active)
CCOc1ccc(C(=O)Nc2cc(Cl)ccc2-n2cncn2)cc1OC,-2.8% (inactive),–
CCc1nc2sc(C(=O)O)c(N)c2c2c1CCCC2,-8.46% (inactive),–
COc1ccc(-n2ncc3c(N4CCCc5ccccc54)ncnc32)cc1,–,13.1 µM (active)
Cc1nnc(Nc2ccccc2F)s1,3.63% (inactive),–
Cn1nc(C(F)(F)F)cc1C(=O)O,36.7% (inactive),–
O=C(CSC1=NS(=O)(=O)c2cc(F)ccc2N1)Nc1ccccc1F,60.3% (inactive),–
C/C(=N\NC(=O)Cc1ccccc1[N+](=O)[O-])c1cccnc1,-21.8% (inactive),–
O=C(/C=C/c1ccccc1)N/C(=C/c1ccccc1)C(=O)Nc1ccccc1O,42.9% (inactive),–
CCOC(=O)N1CCN(C(=S)Nc2ccc(C)cc2C)CC1,0% (inactive),–

SMILES,"activity change, negative = inhibition",Potency
O=C(NCCc1nnc2ccc(SCC(=O)N3CCOCC3)nn12)c1ccccc1,41.2% (inactive),–
Cc1ccc(N=C2SCCCN2C(=O)c2cccc(N3C(=O)CCC3=O)c2)cc1Cl,-0.425% (inactive),–
CC(=O)Nc1cccc(NC(=O)CSc2nccn2Cc2ccc(F)cc2)c1,0% (inactive),–
O=C(O)CC(CC(=O)N1CCOCC1)c1ccccc1 (stereo not given),14.1% (inactive),–
CCN(CC)CCOC(=O)c1cc2cc(COC)ccc2o1,127% (inactive),–
COc1ccc(CCNC(=O)C2CCCN2C(=O)Nc2ccccc2)cc1OC (stereo not given),-9.5% (inactive),–
COc1ccccc1C(=O)NC(CCSC)C(=O)NNC(=O)c1ccccc1C (stereo not given),8.05% (inactive),–
CCOC(=O)CSc1nc2ccc(C)cc2[nH]1,–,13.1 µM (active)
CCc1nn(CC(=O)N2CCN(CC)CC2)c(=O)c2cccn12,40.8% (inactive),–
O=C(NCCN1CCN(C(=O)c2cccc([N+](=O)[O-])c2)CC1)C(=O)NCc1ccc(Cl)cc1,-0.891% (inactive),–
Cc1cccc(OCC(O)CN2CCN(S(=O)(=O)c3ccc(C)cc3C)CC2)c1 (stereo not given),–,6.57 µM (active)
CSC1=NC2(C)CCCCC2C12C=CC(=O)C=C2 (stereo not given),–,13.1 µM (active)
Cc1ccc(S(=O)(=O)N2CC(C)N(S(C)(=O)=O)C2)cc1 (stereo not given),15.5% (inactive),–
COc1ccc(C(=O)Nc2c(Cl)cc(Cl)cc2C(=O)N2CCC(C)CC2)cc1,–,13.1 µM (active)
O=C(Nc1ncccc1O)c1ccc(S(=O)(=O)N2CCCC2)cc1,–,2.08 µM (active)
CC(=O)c1cccc(CN2CCC(CO)(Cc3ccccc3)CC2)c1,-0.673% (inactive),–
COc1ccc2c(c1)c1ncn(Cc3ccccn3)c(=O)c1n2C,-10.8% (inactive),–
CCOC(=O)CC1COCCN1C(=O)c1cc(COc2ccc(F)c(F)c2)on1 (stereo not given),16.8% (inactive),–
O=Cc1cn(Cc2ccccc2)nc1-c1cccnc1,10.1% (inactive),–
O=C(CSc1cccc[n+]1[O-])NCCCc1ccccc1,23.3% (inactive),–
CN(C)c1nccc(NCc2ccccc2)c1C#N,-1% (inactive),–
CC(=O)COc1ccc2c(-c3ccccc3)cc(=O)oc2c1,13.2% (inactive),–

SMILES,"activity change, negative = inhibition",Potency
Cn1c(-c2ccc(F)cc2)cc2onc(-c3ccccc3Cl)c2c1=O,69.3% (inactive),–
CN(C)C(=O)COC(=O)c1cccc(S(=O)(=O)N2CC3(C)CC2CC(C)(C)C3)c1 (stereo not given),-7.05% (inactive),–
O=C(Cn1c(-c2cncs2)nc2ccccc21)NC1CCCC1,–,9.28 µM (active)
COc1ccc([N+](=O)[O-])cc1N(CC(O)CN(CC(C)C)CC(C)C)S(=O)(=O)c1ccc(C)cc1 (stereo not given),-6.94% (inactive),–
CCOc1cc(C(=O)O)ccc1OCCOc1ccccc1,10.2% (inactive),–
COCCNC(=O)C(c1ccc(C)cc1)N(C(=O)CCC(=O)Nc1ccccn1)c1cccc(C)c1 (stereo not given),7.39% (inactive),–
O=c1cc(N2CCN(Cc3ccccc3)CC2)c(-c2ccccc2)n[nH]1,6.44% (inactive),–
O=C1CCc2cc(S(=O)(=O)N3CCC(C(=O)NCc4ccccc4Cl)CC3)ccc2N1,–,13.1 µM (active)
CN(Cc1ccccc1)C(=O)c1ccc(NC2=NC3CS(=O)(=O)CC3S2)cc1 (stereo not given),5.53% (inactive),–
Cc1ccc2c(CN3CCN(S(=O)(=O)c4ccccc4C(F)(F)F)CC3)cc(=O)oc2c1,–,9.28 µM (active)
Nc1ccn(C2CC(O)C(CO)O2)c(=O)n1 (stereo not given),60.4% (inactive),–
Cc1onc(-c2c(F)cccc2Cl)c1C(=O)N(C)CC(=O)Nc1cccc(F)c1,-17.1% (inactive),–
CCc1nn(CCCC(=O)NC(C)c2ccccc2)c(=O)c2cc3occc3n12 (stereo not given),0.559% (inactive),–
CCOC(=O)C1=C(C)NC2=C(C(=O)CC(C)(C)C2)C1c1ccsc1 (stereo not given),–,7.38 µM (active)
COc1ccc(C(=O)COC(=O)Cn2cnc3c2c(=O)n(C)c(=O)n3C)c(OC)c1,-24.7% (inactive),–
COc1cccc(N(CC(=O)N2CCc3ccccc3C2)S(C)(=O)=O)c1,-3.71% (inactive),–
O=C(OCCN1C(=O)c2ccccc2C1=O)Oc1ccccc1,-2.14% (inactive),–
NC(=O)c1sc2nc3c(c(-c4ccccc4)c2c1N)CCC3,-25.1% (inactive),–
N=c1c2c(-c3ccccc3)c(-c3ccccc3)n(Cc3ccccc3)c2ncn1CCCO,–,4.65 µM (active)
Cc1ccc(OCC(=O)c2cc(C)n(Cc3ccco3)c2C)c([N+](=O)[O-])n1,-23.9% (inactive),–
CC(C(=O)NC1CCCCC1)N1C(=O)c2cccc3cccc1c23 (stereo not given),-27.6% (inactive),–
CC(=O)NS(=O)(=O)c1ccc(N/C(N)=N/c2nc(C)cc(C)n2)cc1,-8.97% (inactive),–

SMILES,"activity change, negative = inhibition",Potency
O=C(NN1C(=O)C2CCCCC2C1=O)c1ccco1 (stereo not given),83.6% (inactive),–
CC(C)NC(=O)CCCn1c(=S)[nH]c2cc3c(cc2c1=O)OCO3,4.1% (inactive),–
Cc1cccc(N2C(=O)C3C(c4ccccc4)OC4(C(=O)c5ccccc5C4=O)C3C2=O)c1 (stereo not given),1.05% (inactive),–
CCS(=O)(=O)N1Cc2ccccc2CC1C(=O)Nc1ccc(OC)cc1OC (stereo not given),-16.9% (inactive),–
Cc1cc2ccccc2n1CCC(=O)O,29% (inactive),–
Cc1cc(C)nc(N/N=C/c2ccc([N+](=O)[O-])o2)n1,–,5.22 µM (active)
Cc1ccc(NC(=O)[C@H](Cc2ccccc2)NC(=O)C2CCNCC2)cc1,-1.68% (inactive),–
COCCCn1c(SCC(=O)Nc2ccccc2)nnc1-c1ccncc1,2.39% (inactive),–
C/C(=C/c1ccccc1)C(=O)N1CCN(c2ccccc2)CC1,-16% (inactive),–
O=C(O)c1ccccc1-c1ccccc1C(=O)NCCc1ccccc1,0% (inactive),–
O=C(COc1cccc(-n2cnnn2)c1)NCCC1=CCCCC1,–,10.4 µM (active)
CC(=O)c1cccc(NC(=O)C2CCCN(S(=O)(=O)c3cccc4nonc34)C2)c1 (stereo not given),5.63% (inactive),–
CCCN1CCN(CCCNC(=O)CN2C(=O)COc3ccccc32)CC1,4.84% (inactive),–
CCCCOC(=O)c1[nH]c(C)c(C(=O)OC)c1C,-31.2% (inactive),–
N=c1c2c3c(sc2ncn1N)CCCCC3,–,3.7 µM (active)
O=C(NCCN1C(=O)S/C(=C\c2cccnc2)C1=O)c1cccc(OC(F)F)c1,-27.2% (inactive),–
Cc1cccc(C)c1NC(=O)CNC(=O)c1c(C)nn(-c2ccccc2)c1C,-4.55% (inactive),–
CS(=O)(=O)c1ccc(C(=O)OCC(=O)NNC(=O)COc2ccc(Cl)cc2)cc1,-3.01% (inactive),–
Cc1cccc(NC(=O)C(C)N2C(=O)C3C4CC(C(Br)C4Br)C3C2=O)c1 (stereo not given),104% (inactive),–
COc1ccccc1C(=O)NC(=S)Nc1ccccc1N1CCCCC1,25.3% (inactive),–
CCCC(C)NC(=O)C1CCN(C(=O)C2CC(=O)N(c3ccc(C)cc3)C2)CC1 (stereo not given),332% (inactive),–
O=C1OC(/C=C/c2ccccc2)=NC/1=C/c1ccco1,41.8% (inactive),–
